From PubChem BioAssay (NCATS) come the findings set out here.

Where “and” joins values, the source holds several entries; their conditions need not be identical. Identical values can stand only once. Inconclusive results are not listed. Values without a mark were called inactive. Calls of active or inactive are those of the source. Calls follow the shape of the full dose curve.

The target in assay [1] is Bile acid receptor (Homo sapiens) (UniProt Q96RI1). The assay is described as follows: qHTS assay for small molecule agonists of farnesoid X receptor signaling (AID 588527).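 Also: series mostly up to about 77 µM; 0% = vehicle basal and 100% = reference agonist.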 Conditions: HEK293T FXR-UAS-bla, beta-lactamase ratio, 16 h; activation: hits give high values. The gist of the method:
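Read-out: beta-lactamase reporter fluorescence with CCF4 substrate in GeneBLAzer FXR-UAS-bla HEK293T cells, after 16 h compound exposure at 37 C. Response scaled between DMSO basal (0%) and chenodeoxycholic acid at 100 uM (100%).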
A general note: qHTS replaces the single test concentration by a dilution series.

Assay [2] addresses Peroxisome proliferator-activated receptor delta (Homo sapiens) (UniProt Q03181). As to the kind of experiment: qHTS assay for small molecule agonists of peroxisome proliferator-activated receptor delta signaling (AID 588534).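 Also: 0% = DMSO basal wells and 100% = positive control agonist at 10 µM.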 The method, boiled down: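 Cell-based beta-lactamase reporter assay run in agonist mode: cells seeded and incubated 5 hrs at 37 C, compounds added and incubated 18 hrs at 37 C. CCF4 dye fluorescence read after 2 hrs at RT; EC50 and efficacy from Hill fits.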

Sequence of Bile acid receptor (Homo sapiens) (Q96RI1 whole entry, looked up): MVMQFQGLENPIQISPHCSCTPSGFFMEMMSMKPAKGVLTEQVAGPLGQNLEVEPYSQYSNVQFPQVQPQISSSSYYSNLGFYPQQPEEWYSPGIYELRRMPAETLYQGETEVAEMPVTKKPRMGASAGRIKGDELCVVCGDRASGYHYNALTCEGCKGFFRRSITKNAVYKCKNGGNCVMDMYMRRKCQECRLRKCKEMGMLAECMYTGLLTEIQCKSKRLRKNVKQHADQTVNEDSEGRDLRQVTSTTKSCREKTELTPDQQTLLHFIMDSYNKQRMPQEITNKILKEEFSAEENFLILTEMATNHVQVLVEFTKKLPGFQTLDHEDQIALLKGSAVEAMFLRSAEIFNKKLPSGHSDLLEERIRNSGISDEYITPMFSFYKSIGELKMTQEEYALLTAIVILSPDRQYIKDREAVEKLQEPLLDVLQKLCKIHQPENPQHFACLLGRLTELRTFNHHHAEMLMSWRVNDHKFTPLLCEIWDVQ
Sequence of Peroxisome proliferator-activated receptor delta (Homo sapiens) (Q03181 whole entry, looked up): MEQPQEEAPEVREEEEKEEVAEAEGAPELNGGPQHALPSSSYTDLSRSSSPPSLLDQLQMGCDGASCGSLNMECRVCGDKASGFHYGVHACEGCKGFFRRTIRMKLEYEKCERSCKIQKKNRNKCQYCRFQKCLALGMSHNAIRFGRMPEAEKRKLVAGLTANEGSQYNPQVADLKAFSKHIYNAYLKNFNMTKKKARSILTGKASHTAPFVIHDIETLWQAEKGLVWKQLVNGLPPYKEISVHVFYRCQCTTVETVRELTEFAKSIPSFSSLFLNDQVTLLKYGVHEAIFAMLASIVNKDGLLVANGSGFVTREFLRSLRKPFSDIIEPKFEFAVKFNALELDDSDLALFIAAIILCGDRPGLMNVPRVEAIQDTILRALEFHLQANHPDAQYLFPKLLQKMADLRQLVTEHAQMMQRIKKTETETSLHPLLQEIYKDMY

`CCCCCCCCCCCCCCN`: in assay [1], the activation was 2.17%. Besides, the call in assay [2] was inactive.
With `Cl[Si](Cl)(Cl)c1ccccc1`, in assay [1], the activation is 0.575%. The call in assay [2] was inactive.
As to `CCCCCCCCOC(=O)c1cc(O)c(O)c(O)c1`, in assay [1], the activation is 5.29%. The compound was classed as inactive in assay [2].
Turning to `CC(O)CC(C)O` (stereo not given), in assay [1], the activation was -1.48%. Moreover, the result in assay [2] was inactive.
Consider `CCNc1nc(NC(C)CC)nc(OC)n1` (stereo not given), for which the activation in assay [1] is -1.27%. In assay [2], the compound was called inactive.
As for `CCCC/C=C\CCCCCCCCO`, the activation in assay [1] was -5.44%. Moreover, the outcome in assay [2] was inactive.
Regarding `CCOCCOCC`, the activation in assay [1] was -1.11%. In addition, in assay [2], the result was inactive.
Consider `COc1cc(-c2ccc(N=C=O)c(OC)c2)ccc1N=C=O`, for which the activation in assay [1] was 0.158%. Moreover, in assay [2], the result was inactive.
Turning to `O=[N+]([O-])c1cc(Cl)c(Cl)c(Cl)c1Cl`, the activation in assay [1] was -3.36%. In assay [2], the result was inactive.
On to `O=C(O)CCCCCCCCCCC(=O)O`, for which, in assay [1], the activation was -2.26%. Moreover, the result in assay [2] was inactive.
Regarding `Clc1ccccn1`, in assay [1], the activation was -2.48%. The call in assay [2] was inactive.
Regarding `OCc1cccc(Oc2ccccc2)c1`, the activation in assay [1] was -0.998%. Besides, the outcome in assay [2] was inactive.
As to `CO[Si](CCCOCC1CO1)(OC)OC` (stereo not given), in assay [1], the activation is -0.427%. In assay [2], the call was inactive.
As for `C=Cc1ccc(C=C)cc1`, the activation in assay [1] is -3.75%. Moreover, in assay [2], the compound was classed as inactive.
`COc1ccc(N)c(C)c1`: in assay [1], the activation is -1.77%. The result in assay [2] was inactive.
With `CC(C)(C)[C@H](O)[C@H](Cc1ccc(Cl)cc1)n1cncn1`, the activation in assay [1] was -2.05% and 0.498%. Besides, the outcome in assay [2] was inactive.
For `CCO`, the activation in assay [1] was -3.44%. Further, the outcome in assay [2] was inactive.
For the compound `Cc1ccc(C(=O)O)cc1`, the activation in assay [1] was -1.14%. The result in assay [2] was inactive.
As for `NC(=O)/N=N/C(N)=O`, the activation in assay [1] was -1.16%. The compound was classed as inactive in assay [2].
As for `O=C=NCCCCCCN=C=O`, the activation in assay [1] is 0.566%. For the same compound, the result in assay [2] was inactive.
With `C=C(C)C(=O)OCC(CC)(COC(=O)C(=C)C)COC(=O)C(=C)C`, the activation in assay [1] is -1.88%. In assay [2], the compound was classed as inactive.
As to `CCCCOCCOCCOCCCC`, the activation in assay [1] is -0.244%. In addition, the result in assay [2] was inactive.
With `C=C(C)C1CC=C(C)C(OC(C)=O)C1` (stereo not given), the activation in assay [1] is -0.422%. Further, in assay [2], the result was inactive.
Turning to `Cc1ccc(N=Nc2c(O)ccc3ccccc23)c([N+](=O)[O-])c1`, the activation in assay [1] was -0.458%. For the same compound, the outcome in assay [2] was inactive.
On to `CC(C)=CCC[C@@H](C)[C@H]1CC[C@@]2(C)C3=C(CC[C@]12C)[C@@]1(C)CC[C@H](O)C(C)(C)[C@@H]1CC3`, for which the activation in assay [1] was -5.29%. In addition, the result in assay [2] was inactive.
`c1ccc2[nH]cnc2c1`: in assay [1], the activation was -1.83%. In addition, the compound was called inactive in assay [2].
For the compound `CCc1ccc(C(c2ccc(CC)cc2)C(Cl)Cl)cc1`, the activation in assay [1] is 3.04%. In addition, the outcome in assay [2] was inactive.
For `Cc1ccc(C)o1`, the activation in assay [1] is 1.14%. The result in assay [2] was inactive.
For `C[C@]12CCC(=O)C=C1CC[C@@H]1[C@@H]2[C@@H](O)C[C@]2(C=O)[C@@H](C(=O)CO)CC[C@@H]12`, the activation in assay [1] was 1.4%. The outcome in assay [2] was inactive.
In the case of `Cc1ccc(C)c(N)c1`, the activation in assay [1] was -1.33%. Further, the result in assay [2] was inactive.
In the case of `CCCCC(CC)COP(=O)(O)OCC(CC)CCCC` (stereo not given), the activation in assay [1] was -0.5%. In assay [2], the compound was called inactive.
Turning to `O=C(/C=C/c1ccc(O)c(O)c1)O[C@@H](C(=O)O)[C@@H](OC(=O)/C=C/c1ccc(O)c(O)c1)C(=O)O`, the activation in assay [1] is -1.16%. In addition, the result in assay [2] was inactive.
Take `Cc1ccccc1Br`: the activation in assay [1] was -2.02%. Further, the compound was called inactive in assay [2].
With `O=C(O)c1c(Cl)cccc1Cl`, the activation in assay [1] was 2.87%. For the same compound, in assay [2], the call was inactive.
On to `CN=C(N)NCC1CCOC1` (stereo not given), for which, in assay [1], the activation was -3.33% and 1.46%. In addition, in assay [2], the result was inactive.
Turning to `Cc1ccc(C)c(O)c1`, in assay [1], the activation is 2.07%. Besides, the compound was called inactive in assay [2].
In the case of `CCC/C(=N\OCC)C1=C(O)CC(O)(CC(C)S(=O)(=O)CC)CC1=O` (stereo not given), the activation in assay [1] was 0.69%. The outcome in assay [2] was inactive.
On to `CCCCCCCCCCCCc1ccccc1`, for which the activation in assay [1] is 3.31%. The call in assay [2] was inactive.
For `CC(C)Cc1c(C(=O)O)c(C(F)F)nc(C(F)(F)F)c1C1=NCCS1`, in assay [1], the activation is 0.784%. The compound was classed as inactive in assay [2].
In the same order, the values of `CNc1nc(=O)n(C2CCC(O)CC2)c(=O)n1C` (stereo not given) are 2.07% and “inactive”.
For `CNC(=O)c1ccccc1`, in that order: 3.12% and “inactive”.
For the compound `CC(=O)Nc1ccc(N)cc1`, in assay [1], the activation is 1.67%. Besides, in assay [2], the result was inactive.
In the same order, the values of `CC1=C(/C=C/C(C)=C/C=C/C(C)=C/C=O)C(C)(C)CCC1` are 23.6% and “inactive”.
For `CCCC(Cl)CCCC(Cl)CCC(Cl)CCC(Cl)CCC(Cl)CCCC(Cl)CCC` (stereo not given), the activation in assay [1] was 1.98%. Further, the result in assay [2] was inactive.
Consider `NC(=O)Cc1cccc2ccccc12`, for which the activation in assay [1] is 0.544%. Further, the outcome in assay [2] was inactive.
On to `CCC(C)(C)C(=O)O`, for which, in assay [1], the activation was 0.339%. Further, the result in assay [2] was inactive.
For `CN(C)CCCCl`, in that order: -3.17% and “inactive”.
As to `CCCCCCCC/C=C\CCCCCCCC(=O)O`, in assay [1], the activation is -0.994% and -1.49%. In addition, the compound was called inactive in assay [2].
Consider `Cc1ccccc1C(N)=O`, for which, in assay [1], the activation was 2.86%. Besides, in assay [2], the outcome was inactive.
`O=S(=O)(O)c1ccc(N=Nc2c(O)ccc3cc(S(=O)(=O)O)ccc23)cc1`: the activation in assay [1] is -1.3%. Moreover, the compound was called inactive in assay [2].
